Results: PubChem BioAssay (EPA / NIEHS)
Inconclusive results are not listed. The source made the active and inactive calls. How the source made its calls, unless noted: active means hit-call score of the fitted dose curve at least 0.9, where 1 is the maximum; inconclusive means response in the unintended direction; inactive means score below 0.9.

Columns and labels:
[1] = target: Nuclear receptor subfamily 1 group I member 3 (Homo sapiens) (UniProt Q14994); experiment: ATG_CAR_TRANS: Attagene TRANS-FACTORIAL HepG2 Assay for human Constitutive Androstane Receptor (CAR) (AID 2282969); conditions: HepG2 Attagene TRANS-FACTORIAL CAR reporter;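 further: activators raise reporter mRNA above DMSO so AC50 marks induction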
In short: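 Readout is reporter mRNA induction, quantified by fluorescent primer extension and capillary electrophoresis after RT-PCR. Cells were HepG2 transiently carrying chimeric NR-Gal4 constructs with GAL4-UAS reporters, treated for 24 h; activity scored upward from DMSO.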

[2] = target: Estrogen receptor (Homo sapiens) (UniProt P03372); experiment: ATG_ERa_TRANS: Attagene TRANS-FACTORIAL HepG2 Assay for human Estrogen Receptor alpha (ERa) (AID 2282970); conditions: HepG2 Attagene TRANS ERa GAL4 reporter, mRNA
In short: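 Transactivation via ERa-Gal4 chimera in HepG2; 24 hour incubation; reporter mRNA detected by fluorescence RT-PCR and capillary electrophoresis.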

[3] = target: X-box-binding protein 1 (Homo sapiens) (UniProt P17861); experiment: ATG_Xbp1_CIS: Attagene CIS-FACTORIAL HepG2 Assay for human X-box Binding Protein 1 (XBP1) (AID 2282972; active means hit-call score of the fitted dose curve at least 0.9, where 1 is the maximum; inactive means score below 0.9); conditions: HepG2 XBP1 cis-element reporter, Attagene multiplex; actives raise or lower the signal
In short: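 HepG2 cells transiently transfected with cis-regulated multiple reporter transcription units; endogenous transcription factor activity measured 24 hours after chemical dosing. Reporter mRNA quantified by RT-PCR, 6-FAM primer extension, HpaI digestion and capillary electrophoresis; bidirectional fitting versus DMSO.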

[4] = target: Oxysterols receptor LXR-beta (Homo sapiens) (UniProt P55055); experiment: ATG_LXRb_TRANS: Attagene TRANS-FACTORIAL HepG2 Assay for human Liver X Receptor beta (LXRb) (AID 2282981); conditions: HepG2 Attagene TRANS GAL4-LXRb reporter, mRNA
In short: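 Transient transfection HepG2 (multiplexed RTUs, GAL4-UAS); NR-Gal4 chimera; 24 h exposure; RNA → RT-PCR → 6-FAM primer extension → HpaI → CE; increase vs DMSO.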

[5] = ATG_M_06_TRANS: Attagene TRANS-FACTORIAL HepG2 Assay for M06 Transcription Factor (Internal Marker) (AID 2282983); conditions: HepG2 Attagene TRANS M06 internal marker reporter;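 further: reporter transcript level by RT-PCR then capillary electrophoresis fluorescence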
In short: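 Measured by capillary electrophoresis of fluorescently labelled RT-PCR products, this endpoint reflects reporter mRNA in HepG2 cells harbouring exogenous NR-GAL4 reporter constructs after 24 h exposure, with DMSO as baseline.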

[6] = target: Nuclear receptor subfamily 4 group A member 2 (Homo sapiens) (UniProt P43354); experiment: ATG_NURR1_TRANS: Attagene TRANS-FACTORIAL HepG2 Assay for human Nuclear Receptor Related Protein 1 (NURR1) (AID 2282985); conditions: HepG2 Attagene TRANS reporter, mRNA readout
In short: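 Transient transfection of HepG2, human liver cells, with multiple GAL4-UAS reporter transcription units. Cells dosed 24 h, RNA isolated, reverse-transcribed, PCR-amplified, FAM-labelled, HpaI-digested, sized by capillary electrophoresis. DMSO served as negative control.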

[7] = target: Transcriptional activator Myb (Homo sapiens) (UniProt P10242); experiment: ATG_Myb_CIS: Attagene CIS-FACTORIAL HepG2 Assay for human Myeloblastosis (Myb) Proto-Oncogene Transcription Factor (AID 2282986; active means hit-call score of the fitted dose curve at least 0.9, where 1 is the maximum; inactive means score below 0.9); conditions: HepG2 Attagene CIS-FACTORIAL Myb reporter transcription; actives raise or lower the signal
In short: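 HepG2 cells were transiently transfected with cis-regulated multiple reporter transcription units reflecting endogenous Myb activity, then exposed to compound for 24 hours. Reporter mRNA was measured by RT-PCR with capillary electrophoresis; bidirectional fitting versus DMSO baseline.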

[8] = target: Nuclear respiratory factor 1 (Homo sapiens) (UniProt Q16656); experiment: ATG_NRF1_CIS: Attagene CIS-FACTORIAL HepG2 Assay for human Nuclear Respiratory Factor 1 (NRF1) Orphan Gene (AID 2282987; active means hit-call score of the fitted dose curve at least 0.9, where 1 is the maximum; inactive means score below 0.9); conditions: HepG2 NRF1 cis-element reporter, Attagene multiplex; actives raise or lower the signal
In short: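 HepG2 cells transiently transfected with multiple reporter transcription units under cis-regulatory promoter control, so endogenous transcription-factor activity is read. After 24 h compound exposure, reporter mRNA quantified by RT-PCR, fluorescent labelling, HpaI digestion and capillary electrophoresis; bidirectional fitting versus DMSO.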

[9] = ATG_NFI_CIS: Attagene CIS-FACTORIAL HepG2 Assay for human Nuclear Factor I (NFI) (AID 2282989; active means hit-call score of the fitted dose curve at least 0.9, where 1 is the maximum; inactive means score below 0.9); conditions: HepG2 cis-regulatory reporter, NFI response element transcription; actives raise or lower the signal
In short: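 Reporter transcription driven by endogenous transcription factors in HepG2 cells; 24 h treatment. Quantitation by labelled RT-PCR fragments on capillary electrophoresis, gain- or loss-of-signal relative to DMSO.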

[10] = target: Myc proto-oncogene protein (Homo sapiens) (UniProt P01106); experiment: ATG_Myc_CIS: Attagene CIS-FACTORIAL HepG2 Assay for human Myelocytomatosis (Myc) Proto-Oncogene Transcription Factor (AID 2282990; active means hit-call score of the fitted dose curve at least 0.9, where 1 is the maximum; inactive means score below 0.9); conditions: HepG2, Attagene cis-reporter transcription factor activity; actives raise or lower the signal
In short: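 After 24 h chemical treatment of HepG2 cells carrying multiplexed cis-regulated reporter constructs, reporter transcripts quantified by RT-PCR and capillary electrophoresis of fluorescent fragments. Gain or loss fitted against DMSO baseline.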

[11] = target: Androgen receptor (Homo sapiens) (UniProt P10275); experiment: ATG_AR_TRANS: Attagene TRANS-FACTORIAL HepG2 Assay for human Androgen Receptor (AR) (AID 2282973); conditions: HepG2 Attagene TRANS-FACTORIAL AR reporter transcription
In short: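 Transfected HepG2, 24 h treatment, chimeric NR-Gal4 driving GAL4-UAS reporters. mRNA induction by RT-PCR/capillary electrophoresis fluorescence; DMSO as negative control and baseline.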

[12] = ATG_M_19_TRANS: Attagene TRANS-FACTORIAL HepG2 Assay for M19 Transcription Factor (Internal Marker) (AID 2282974); conditions: HepG2 Attagene TRANS-FACTORIAL M19 internal marker reporter
In short: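 HepG2 cells transiently transfected with multiple GAL4-UAS reporter transcription units were exposed to chemicals for 24 h. Reporter mRNA was read by RT-PCR, 6-FAM primer extension, HpaI digestion and capillary electrophoresis; gain of signal fitted relative to DMSO.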

[13] = target: Bile acid receptor (Homo sapiens) (UniProt Q96RI1); experiment: ATG_FXR_TRANS: Attagene TRANS-FACTORIAL HepG2 Assay for Farnesoid X Receptor (FXR) (AID 2282979); conditions: HepG2 Attagene TRANS FXR-GAL4 reporter transcription;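 further: hits raise reporter mRNA above DMSO so AC50 marks FXR activation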
In short: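 Chimeric FXR-GAL4 activity in transiently transfected human HepG2 liver cells is scored as induction of reporter mRNA after 24 h of dosing. Detection uses RT-PCR with fluorescent labelling and capillary electrophoresis, with DMSO serving as baseline.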

[14] = target: Hepatocyte nuclear factor 4-alpha (Homo sapiens) (UniProt P41235); experiment: ATG_HNF4a_TRANS: Attagene TRANS-FACTORIAL HepG2 Assay for human Hepatocyte Nuclear Factor 4 alpha (HNF4a) (AID 2282982); conditions: HepG2 HNF4a transactivation reporter, mRNA readout
In short: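 Readout is fluorescent reporter-transcript fragments resolved by capillary electrophoresis after RT-PCR from HepG2 cells dosed for 24 h. Cells carried transfected GAL4-UAS reporter constructs measuring exogenous NR-GAL4 chimera activity; DMSO served as baseline.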

[15] = ATG_M_32_TRANS: Attagene TRANS-FACTORIAL HepG2 Assay for M32 Transcription Factor (Internal Marker) (AID 2282984); conditions: HepG2 Attagene TRANS M32 internal marker reporter;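 further: transcript level of a background control reporter unit measured by RT-PCR and capillary electrophoresis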
In short: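 Measures reporter mRNA induction in human HepG2 liver cells after 24 h chemical treatment. Transcripts from transiently transfected GAL4-UAS reporter units are amplified, fluorescently labelled and sized by capillary electrophoresis; gain of signal relative to DMSO.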

[16] = target: Steroid hormone receptor ERR1 (Homo sapiens) (UniProt P11474); experiment: ATG_ERRa_TRANS: Attagene TRANS-FACTORIAL HepG2 Assay for human Estrogen-Related Receptor alpha (ERRa) (AID 2282971); conditions: HepG2 Attagene TRANS reporter, ERRa transactivation
In short: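 HepG2 cells were transiently transfected with multiple GAL4-UAS reporter units, then dosed with compound for 24 h. Total RNA was reverse-transcribed, reporter cDNA PCR-amplified and fluorescently labelled, and fragments resolved by capillary electrophoresis; induction was compared with DMSO.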

[17] = ATG_GAL4_TRANS: Attagene TRANS-FACTORIAL HepG2 Assay for GAL4 (Internal Marker) (AID 2282976); conditions: HepG2 Attagene TRANS GAL4 internal marker reporter
In short: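 Fluorescence from capillary electrophoresis of labelled RT-PCR products quantifies reporter mRNA induction after 24 h dosing of HepG2 cells carrying transfected GAL4-UAS reporter transcription units. Vehicle DMSO serves as baseline.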

[18] = target: Estrogen-related receptor gamma (Homo sapiens) (UniProt P62508); experiment: ATG_ERRg_TRANS: Attagene TRANS-FACTORIAL HepG2 Assay for human Estrogen-Related Receptor gamma (ERRg) (AID 2282977); conditions: HepG2 Attagene TRANS reporter, ERRg transactivation;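 further: hits increase reporter signal over DMSO so potencies reflect activators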
In short: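 HepG2 cells transiently transfected with multiplexed GAL4-UAS reporter units driven by chimeric NR-Gal4 proteins; 24 h exposure. Reporter mRNA quantified by RT-PCR, fluorescent labelling, HpaI digestion and capillary electrophoresis; gain of signal vs DMSO.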

[19] = target: Glucocorticoid receptor (Homo sapiens) (UniProt P04150); experiment: ATG_GR_TRANS: Attagene TRANS-FACTORIAL HepG2 Assay for human Glucocorticoid Receptor (GR) (AID 2282978); conditions: HepG2 Attagene TRANS GR reporter, mRNA transcription;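 further: activators score as hits since higher reporter transcript over DMSO is fitted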
In short: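 HepG2 cells transiently transfected with multiplexed reporter units in which chimeric NR-GAL4 proteins drive GAL4-UAS reporters; 24 h compound exposure. Reporter mRNA measured by RT-PCR, 6-FAM labelling, HpaI digestion and capillary electrophoresis; gain-of-signal fitted versus DMSO.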

[20] = target: Oxysterols receptor LXR-alpha (Homo sapiens) (UniProt Q13133); experiment: ATG_LXRa_TRANS: Attagene TRANS-FACTORIAL HepG2 Assay for human Liver X Receptor alpha (LXRa) (AID 2282980); conditions: HepG2 Attagene TRANS reporter, LXRa transactivation
In short: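 Transient HepG2 transfectants, 24 h dosing, RT-PCR/CE mRNA reporter quantitation; gain-of-signal vs DMSO.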

Measured: AC50

Sequence of Transcriptional activator Myb (Homo sapiens) (P10242 whole entry, looked up): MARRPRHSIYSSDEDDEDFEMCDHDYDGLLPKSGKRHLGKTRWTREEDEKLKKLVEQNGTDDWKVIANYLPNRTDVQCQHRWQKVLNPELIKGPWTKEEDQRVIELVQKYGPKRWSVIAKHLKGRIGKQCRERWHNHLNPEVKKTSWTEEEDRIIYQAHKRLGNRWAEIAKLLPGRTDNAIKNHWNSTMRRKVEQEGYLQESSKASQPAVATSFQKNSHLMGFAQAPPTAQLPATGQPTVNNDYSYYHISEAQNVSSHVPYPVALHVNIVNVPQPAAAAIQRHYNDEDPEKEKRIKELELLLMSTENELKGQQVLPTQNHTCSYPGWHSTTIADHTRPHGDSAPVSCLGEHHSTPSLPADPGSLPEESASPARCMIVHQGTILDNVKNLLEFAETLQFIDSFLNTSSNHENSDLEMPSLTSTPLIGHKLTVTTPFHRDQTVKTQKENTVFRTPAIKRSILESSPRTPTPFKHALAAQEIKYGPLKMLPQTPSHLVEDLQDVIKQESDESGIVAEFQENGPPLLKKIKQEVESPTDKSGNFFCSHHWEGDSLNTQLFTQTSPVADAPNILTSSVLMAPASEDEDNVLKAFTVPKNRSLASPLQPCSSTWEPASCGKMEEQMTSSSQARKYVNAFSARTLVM
Sequence of Hepatocyte nuclear factor 4-alpha (Homo sapiens) (P41235 whole entry, looked up, the tested form may be a part): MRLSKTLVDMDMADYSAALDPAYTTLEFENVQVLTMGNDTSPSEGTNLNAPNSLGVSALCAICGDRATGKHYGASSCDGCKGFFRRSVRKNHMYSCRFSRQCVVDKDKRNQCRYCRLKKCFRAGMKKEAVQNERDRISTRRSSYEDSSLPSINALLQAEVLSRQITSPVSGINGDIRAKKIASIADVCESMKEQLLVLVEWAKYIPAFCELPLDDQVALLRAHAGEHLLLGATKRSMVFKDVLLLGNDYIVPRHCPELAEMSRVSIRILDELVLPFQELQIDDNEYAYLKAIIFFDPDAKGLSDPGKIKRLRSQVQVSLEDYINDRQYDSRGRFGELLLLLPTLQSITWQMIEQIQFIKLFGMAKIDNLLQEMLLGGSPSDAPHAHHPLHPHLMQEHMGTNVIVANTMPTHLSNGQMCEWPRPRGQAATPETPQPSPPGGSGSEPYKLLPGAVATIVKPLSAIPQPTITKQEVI
Sequence of Oxysterols receptor LXR-alpha (Homo sapiens) (Q13133 whole entry, looked up): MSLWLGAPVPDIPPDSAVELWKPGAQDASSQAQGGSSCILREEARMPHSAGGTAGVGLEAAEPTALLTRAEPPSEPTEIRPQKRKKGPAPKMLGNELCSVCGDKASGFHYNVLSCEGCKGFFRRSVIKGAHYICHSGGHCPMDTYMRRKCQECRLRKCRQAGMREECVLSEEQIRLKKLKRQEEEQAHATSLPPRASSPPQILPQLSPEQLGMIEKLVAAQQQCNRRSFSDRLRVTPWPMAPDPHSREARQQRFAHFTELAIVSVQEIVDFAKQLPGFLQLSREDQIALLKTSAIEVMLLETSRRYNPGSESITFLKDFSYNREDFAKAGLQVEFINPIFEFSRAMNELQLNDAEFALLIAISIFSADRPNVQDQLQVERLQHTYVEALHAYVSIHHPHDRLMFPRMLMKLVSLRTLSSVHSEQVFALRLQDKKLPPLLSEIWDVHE
Sequence of Oxysterols receptor LXR-beta (Homo sapiens) (P55055 whole entry, looked up, the tested form may be a part): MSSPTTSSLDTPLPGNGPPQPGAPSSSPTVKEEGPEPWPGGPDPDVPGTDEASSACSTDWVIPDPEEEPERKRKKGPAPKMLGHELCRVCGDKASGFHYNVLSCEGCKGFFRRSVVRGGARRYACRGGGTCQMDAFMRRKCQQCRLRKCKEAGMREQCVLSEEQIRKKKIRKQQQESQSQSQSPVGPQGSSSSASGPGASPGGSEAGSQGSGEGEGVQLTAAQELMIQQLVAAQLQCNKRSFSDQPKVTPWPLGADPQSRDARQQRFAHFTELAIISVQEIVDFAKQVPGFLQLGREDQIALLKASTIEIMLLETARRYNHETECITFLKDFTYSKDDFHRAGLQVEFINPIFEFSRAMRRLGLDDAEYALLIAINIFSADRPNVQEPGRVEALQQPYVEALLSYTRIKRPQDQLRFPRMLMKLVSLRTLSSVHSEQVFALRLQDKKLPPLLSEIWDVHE
Sequence of Estrogen receptor (Homo sapiens) (P03372 whole entry, looked up, the tested form may be a part): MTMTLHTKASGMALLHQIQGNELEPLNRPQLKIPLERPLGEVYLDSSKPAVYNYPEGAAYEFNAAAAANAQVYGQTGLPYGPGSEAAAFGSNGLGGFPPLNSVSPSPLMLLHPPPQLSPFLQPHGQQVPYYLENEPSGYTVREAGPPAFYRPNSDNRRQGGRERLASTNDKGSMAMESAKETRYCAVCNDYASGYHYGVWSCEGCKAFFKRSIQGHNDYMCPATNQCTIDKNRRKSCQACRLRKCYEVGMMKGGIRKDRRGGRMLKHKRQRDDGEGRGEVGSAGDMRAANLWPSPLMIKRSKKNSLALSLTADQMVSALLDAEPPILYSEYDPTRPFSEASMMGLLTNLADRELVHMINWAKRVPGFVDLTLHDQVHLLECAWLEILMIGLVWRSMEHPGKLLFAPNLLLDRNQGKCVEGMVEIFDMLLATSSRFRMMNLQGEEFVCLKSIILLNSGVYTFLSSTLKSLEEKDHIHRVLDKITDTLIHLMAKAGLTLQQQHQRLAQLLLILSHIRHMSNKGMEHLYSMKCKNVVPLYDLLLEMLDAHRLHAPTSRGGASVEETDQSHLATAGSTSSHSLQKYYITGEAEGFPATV
Sequence of X-box-binding protein 1 (Homo sapiens) (P17861 whole entry, looked up): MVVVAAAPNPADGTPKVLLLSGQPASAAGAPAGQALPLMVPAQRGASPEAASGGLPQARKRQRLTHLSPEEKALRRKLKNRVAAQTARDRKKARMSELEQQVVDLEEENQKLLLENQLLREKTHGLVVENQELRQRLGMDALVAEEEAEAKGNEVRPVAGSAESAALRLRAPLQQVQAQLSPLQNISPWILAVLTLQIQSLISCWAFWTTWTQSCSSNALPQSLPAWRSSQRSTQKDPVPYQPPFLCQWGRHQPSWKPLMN
Sequence of Steroid hormone receptor ERR1 (Homo sapiens) (P11474 whole entry, looked up, the tested form may be a part): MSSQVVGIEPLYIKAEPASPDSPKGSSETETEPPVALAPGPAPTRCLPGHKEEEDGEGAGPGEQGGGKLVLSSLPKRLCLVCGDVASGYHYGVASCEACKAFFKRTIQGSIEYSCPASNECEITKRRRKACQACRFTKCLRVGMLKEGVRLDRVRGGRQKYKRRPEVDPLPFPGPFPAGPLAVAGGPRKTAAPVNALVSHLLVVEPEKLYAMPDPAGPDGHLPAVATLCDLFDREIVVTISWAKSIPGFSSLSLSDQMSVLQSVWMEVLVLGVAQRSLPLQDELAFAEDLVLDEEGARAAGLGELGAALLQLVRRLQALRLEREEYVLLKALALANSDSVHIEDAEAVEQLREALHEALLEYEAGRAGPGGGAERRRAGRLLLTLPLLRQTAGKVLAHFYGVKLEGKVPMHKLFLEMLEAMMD
Sequence of Nuclear receptor subfamily 4 group A member 2 (Homo sapiens) (P43354 whole entry, looked up, the tested form may be a part): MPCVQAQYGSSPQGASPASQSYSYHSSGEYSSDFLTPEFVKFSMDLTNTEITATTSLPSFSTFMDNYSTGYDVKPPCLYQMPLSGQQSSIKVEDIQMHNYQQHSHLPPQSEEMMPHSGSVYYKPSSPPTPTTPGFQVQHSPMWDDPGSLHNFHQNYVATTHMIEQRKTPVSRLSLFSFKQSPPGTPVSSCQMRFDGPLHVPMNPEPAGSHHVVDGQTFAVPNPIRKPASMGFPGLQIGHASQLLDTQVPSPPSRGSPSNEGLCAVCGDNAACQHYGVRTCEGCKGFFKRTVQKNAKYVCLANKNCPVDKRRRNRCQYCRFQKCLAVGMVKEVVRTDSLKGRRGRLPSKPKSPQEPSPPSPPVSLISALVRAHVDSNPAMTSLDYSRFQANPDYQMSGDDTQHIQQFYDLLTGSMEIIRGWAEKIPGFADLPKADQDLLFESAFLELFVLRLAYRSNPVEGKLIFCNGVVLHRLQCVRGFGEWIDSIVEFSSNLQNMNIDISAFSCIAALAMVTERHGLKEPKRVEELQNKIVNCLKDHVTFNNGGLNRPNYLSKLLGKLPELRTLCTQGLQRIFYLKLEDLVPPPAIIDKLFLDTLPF
Sequence of Myc proto-oncogene protein (Homo sapiens) (P01106 whole entry, looked up, the tested form may be a part): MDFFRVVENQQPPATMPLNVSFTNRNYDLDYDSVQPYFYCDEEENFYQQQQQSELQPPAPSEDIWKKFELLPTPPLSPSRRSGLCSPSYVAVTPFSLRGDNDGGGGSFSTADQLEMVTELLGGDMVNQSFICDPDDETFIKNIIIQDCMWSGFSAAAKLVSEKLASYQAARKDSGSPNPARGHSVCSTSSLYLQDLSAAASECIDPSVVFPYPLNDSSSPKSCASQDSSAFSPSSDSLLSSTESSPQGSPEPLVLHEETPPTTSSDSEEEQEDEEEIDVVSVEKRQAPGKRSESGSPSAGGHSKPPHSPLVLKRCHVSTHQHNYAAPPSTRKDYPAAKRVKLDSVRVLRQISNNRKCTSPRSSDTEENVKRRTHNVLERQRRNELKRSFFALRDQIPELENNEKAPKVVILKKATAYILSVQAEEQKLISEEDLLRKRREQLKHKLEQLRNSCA
Sequence of Bile acid receptor (Homo sapiens) (Q96RI1 whole entry, looked up, the tested form may be a part): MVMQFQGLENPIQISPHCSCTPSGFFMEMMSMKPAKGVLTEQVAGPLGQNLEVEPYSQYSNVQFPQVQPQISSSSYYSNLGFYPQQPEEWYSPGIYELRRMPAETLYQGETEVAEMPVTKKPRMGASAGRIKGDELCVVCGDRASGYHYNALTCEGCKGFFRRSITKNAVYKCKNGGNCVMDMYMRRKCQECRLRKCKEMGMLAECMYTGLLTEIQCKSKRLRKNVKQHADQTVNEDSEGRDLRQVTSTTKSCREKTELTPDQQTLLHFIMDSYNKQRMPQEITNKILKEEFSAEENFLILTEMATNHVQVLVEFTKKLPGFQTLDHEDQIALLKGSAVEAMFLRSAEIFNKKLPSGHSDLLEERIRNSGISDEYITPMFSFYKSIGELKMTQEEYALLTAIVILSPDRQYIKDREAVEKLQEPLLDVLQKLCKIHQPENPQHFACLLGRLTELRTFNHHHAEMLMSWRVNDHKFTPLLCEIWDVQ

CC(C)(C1CCC(O)CC1)C1CCC(O)CC1 (stereo unspecified)
active: [2] 11.2 µM
inactive: [1] | [3] | [4] | [5] | [6] | [7] | [8] | [9] | [10]

COP(=S)(OC)Oc1cc(Cl)c(I)cc1Cl
inactive: [1] | [11] | [12] | [13] | [4] | [14] | [5] | [15] | [10]
active: [3] 38.6 µM | [7] 49.5 µM | [8] 55.6 µM | [9] 29.1 µM

CC(C)[C@H](C(=O)OC(C#N)c1cccc(Oc2ccccc2)c1)c1ccc(OC(F)F)cc1 (stereo partly specified)
inactive: [1] | [16] | [3] | [17] | [18] | [19] | [14] | [5] | [15] | [6] | [7] | [8] | [9] | [10]

COCC(=O)N(c1c(C)cccc1C)[C@H](C)C(=O)OC
inactive: [1] | [16] | [3] | [12] | [18] | [20] | [4] | [15] | [7] | [8] | [9] | [10]

CNC(=O)N(C)c1nc2ccccc2s1
inactive: [1] | [16] | [3] | [11] | [17] | [19] | [13] | [20] | [4] | [15] | [7] | [8] | [9] | [10]

CCNc1nc(NCC)nc(SC)n1
inactive: [1] | [2] | [3] | [19] | [14] | [15] | [7] | [8] | [9] | [10]

O=C(O)C1(c2ccc3c(c2)OC[C@H](Cc2ccc(-c4ccccc4)cc2)[C@H]3O)CCCC1
inactive: [1] | [16] | [3] | [17] | [13] | [15] | [6] | [7] | [8] | [9] | [10]

O=C(NC(=O)c1c(F)cccc1F)Nc1cc(Cl)c(F)c(Cl)c1F
inactive: [1] | [3] | [14] | [15] | [7] | [8] | [9] | [10]

O=[N+]([O-])c1cccc2ccccc12
inactive: [16] | [3] | [12] | [17] | [18] | [14] | [5] | [15] | [7] | [9] | [10]
active: [2] 39.9 µM

CC(C)(C#N)N=NC(C)(C)C#N
inactive: [1] | [3] | [12] | [19] | [20] | [4] | [15] | [6] | [7] | [8] | [9] | [10]

N#CCCC(Br)(C#N)CBr (stereo unspecified)
inactive: [2] | [16] | [12] | [19] | [13] | [15] | [6] | [8]
active: [3] 57.9 µM | [9] 54.3 µM
